This is an account of results in PubChem BioAssay.

Values joined by “and” are separate entries in the source; they are usually repeats but may differ in a detail not shown here. Identical values can stand only once. Active and inactive are the calls of the source.

Assay [1] concerns Plasmodium falciparum Sir2 (PF13_0152, Sir2A). As to the kind of experiment: Plasmodium falciparum Sir2A binding compounds – biochemical, small-molecule microarray, 635 nm fluorescence, primary screen (AID 1098).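 Also: score merges spot fluorescence intensity with its signal-to-noise ratio.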 The settings on record: fluorescence 635 nm, higher = more signal.
The nature of assay [2]: probe aDKK1 binding to arrayed compounds – biochemical, biotinylated probe, 635/667 nm fluorescence, primary screen (AID 1099).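 Also: score merges 667nm spot fluorescence with signal to noise across triplicate slides; reference of the scale not given here.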 The settings on record: small-molecule microarray, higher = more signal.
A short description of assay [3]: probe aCHRDL2 binding to arrayed compounds – biochemical, biotinylated probe, 635/667 nm fluorescence, primary screen (AID 1100). The settings on record: small-molecule microarray, higher = more signal.
A short description of assay [4]: change in splice reporter luminescence, either direction, cell-based, HEK293, spliceosome inhibition project, primary screen (AID 1101).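 Also: HEK293 cells carrying a splicing-competent luciferase reporter gene; test concentration not given here.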 The settings on record: HEK293 splicing luciferase reporter, 24 h, higher = more signal, called active from +8 up or from −8 down. (In general: Reporter assays use an easily measured gene product as a stand-in for the process of interest.)

The target of assay [5] is Fibroblast growth factor 10 (Homo sapiens) (UniProt O15520). Briefly: compounds binding fibroblast growth factor 10 – biochemical, small-molecule microarray, 635 nm fluorescence, primary screen (AID 1102). The settings on record: FGF10 binding, fluorescence 635 nm, higher = more signal.
Fibroblast growth factor 10 (Homo sapiens), sequence (O15520 whole entry, looked up): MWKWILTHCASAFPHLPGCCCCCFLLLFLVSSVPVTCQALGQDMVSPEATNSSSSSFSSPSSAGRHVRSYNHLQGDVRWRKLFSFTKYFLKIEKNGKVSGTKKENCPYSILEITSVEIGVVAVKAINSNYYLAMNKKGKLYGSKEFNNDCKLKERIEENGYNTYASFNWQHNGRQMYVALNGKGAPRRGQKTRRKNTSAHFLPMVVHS
In assay [6] the test system is glycogen synthase kinase-3 (GSK3A per assay name; protocol says GSK3B). As to the kind of experiment: compounds binding glycogen synthase kinase-3 – biochemical, small-molecule microarray, 635 nm fluorescence, GSK3A, primary screen (AID 1103). Also: the record names both GSK3A and GSK3B. The settings on record: fluorescence 635 nm, higher = more signal.
For assay [7], the target named is Epidermal growth factor receptor (Homo sapiens) (UniProt P00533). Briefly: compounds binding epidermal growth factor receptor – biochemical, small-molecule microarray, 635 nm fluorescence, primary screen (AID 1104).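 Also: score merges 667 nm emission intensity with spot signal to noise over triplicate slides.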 The settings on record: EGFR binding, higher = more signal.
Epidermal growth factor receptor (Homo sapiens), sequence (P00533 whole entry, looked up): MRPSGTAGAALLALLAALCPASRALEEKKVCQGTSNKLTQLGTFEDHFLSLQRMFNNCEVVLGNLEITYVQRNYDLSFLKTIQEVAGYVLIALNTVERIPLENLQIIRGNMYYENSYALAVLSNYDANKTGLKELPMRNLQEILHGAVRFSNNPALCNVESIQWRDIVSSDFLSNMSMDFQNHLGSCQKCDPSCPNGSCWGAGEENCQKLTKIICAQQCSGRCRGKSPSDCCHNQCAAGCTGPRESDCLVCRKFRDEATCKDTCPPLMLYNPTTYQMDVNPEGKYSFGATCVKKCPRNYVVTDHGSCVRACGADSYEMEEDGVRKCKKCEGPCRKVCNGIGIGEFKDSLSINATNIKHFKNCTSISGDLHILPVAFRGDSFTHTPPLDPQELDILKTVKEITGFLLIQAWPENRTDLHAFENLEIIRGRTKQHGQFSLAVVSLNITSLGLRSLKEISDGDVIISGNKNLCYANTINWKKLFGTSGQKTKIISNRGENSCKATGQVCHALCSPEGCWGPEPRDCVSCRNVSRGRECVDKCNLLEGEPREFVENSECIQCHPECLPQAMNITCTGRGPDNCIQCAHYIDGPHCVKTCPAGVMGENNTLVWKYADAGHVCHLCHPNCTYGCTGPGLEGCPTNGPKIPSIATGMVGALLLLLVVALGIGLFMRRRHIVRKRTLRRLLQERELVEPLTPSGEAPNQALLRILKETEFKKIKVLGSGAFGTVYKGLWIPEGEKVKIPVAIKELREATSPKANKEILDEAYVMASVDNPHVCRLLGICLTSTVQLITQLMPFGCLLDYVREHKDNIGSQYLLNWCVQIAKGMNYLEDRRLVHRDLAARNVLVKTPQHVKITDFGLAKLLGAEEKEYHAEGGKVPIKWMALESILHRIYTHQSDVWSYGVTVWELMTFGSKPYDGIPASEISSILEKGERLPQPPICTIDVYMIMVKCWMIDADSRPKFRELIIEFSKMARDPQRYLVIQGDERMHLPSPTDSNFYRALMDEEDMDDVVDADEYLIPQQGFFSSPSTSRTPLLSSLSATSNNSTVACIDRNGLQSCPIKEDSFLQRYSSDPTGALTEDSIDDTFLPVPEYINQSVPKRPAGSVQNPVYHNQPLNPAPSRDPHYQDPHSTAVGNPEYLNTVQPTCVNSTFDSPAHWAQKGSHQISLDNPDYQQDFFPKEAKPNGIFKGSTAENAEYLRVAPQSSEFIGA
Assay [8] has as its target Follistatin-related protein 3 (Homo sapiens) (UniProt O95633). Briefly: compounds binding follistatin-related protein 3 – biochemical, small-molecule microarray, 635 nm fluorescence, primary screen (AID 1105).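 Also: score merges emission near 667 nm and signal to noise per printed spot across three slides.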 The settings on record: FSTL3 binding, higher = more signal.
For assay [9], the target named is Dickkopf-related protein 1 (Homo sapiens) (UniProt O94907). Briefly: small molecules binding DKK1 protein – biochemical, small-molecule microarray, 635 nm fluorescence scan, primary screen (AID 1106).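 Also: score merges emission near 667 nm with signal to noise over three replicate slides.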 The settings on record: higher = more signal.
Dickkopf-related protein 1 (Homo sapiens), sequence (O94907 whole entry, looked up): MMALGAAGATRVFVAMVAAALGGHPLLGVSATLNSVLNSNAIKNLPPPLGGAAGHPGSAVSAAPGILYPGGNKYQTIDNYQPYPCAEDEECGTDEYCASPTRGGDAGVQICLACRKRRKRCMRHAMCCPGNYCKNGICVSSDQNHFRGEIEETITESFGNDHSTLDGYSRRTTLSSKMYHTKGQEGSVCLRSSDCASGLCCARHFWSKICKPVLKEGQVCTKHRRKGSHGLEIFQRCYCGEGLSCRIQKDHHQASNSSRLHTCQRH
Assay [10] concerns Inhibin beta A chain (activin A). Briefly: small molecules binding activin A – biochemical, small-molecule microarray, 635 nm fluorescence scan, primary screen (AID 1107).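 Also: mouse activin A protein probed at 4.33 µg/mL on printed slides; score merges bound-protein fluorescence near 667 nm with spot signal-to-noise.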 The settings on record: INHBA, higher = more signal.

Follistatin-related protein 3 (Homo sapiens), sequence (O95633 whole entry, looked up): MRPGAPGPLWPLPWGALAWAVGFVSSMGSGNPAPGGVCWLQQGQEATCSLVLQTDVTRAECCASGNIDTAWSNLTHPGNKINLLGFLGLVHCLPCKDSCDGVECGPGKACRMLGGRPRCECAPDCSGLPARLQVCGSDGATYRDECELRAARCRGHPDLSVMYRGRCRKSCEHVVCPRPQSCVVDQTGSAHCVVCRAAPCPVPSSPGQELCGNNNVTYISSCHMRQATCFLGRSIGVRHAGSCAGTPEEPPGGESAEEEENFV

`C=CCN(CCCCC)C(=O)C(c1cccs1)N(C(=O)/C=C\C(=O)O)c1c(Cl)cccc1CO` (stereo not given): the composite z-score in [1] is 1.04 and 0.231; in [2], -0.0127 and -0.47; in assay [3], 1.15 and 0.975; in [5] it was -0.85 and -2.15; in [6] it was -0.612 and -1.36; in assay [7], -2.28 and -1.78. For the same compound, the composite z-score is -2.13 and -1.29 in [8]; -3.02 and -1.77 in assay [9]; -2.25 and -3.37 in assay [10]. Besides, the z-score in assay [4] was 0.105 (inactive) and 1.15 (inactive).

For `CC(C)CON=C1C[C@@H](O)[C@@H](O)[C@@H]2[C@@H]3C(=O)N(c4cccc(Oc5ccccc5)c4)C(=O)[C@@H]3CC[C@H]12`, the composite z-score was 0.0512 in assay [1]; -0.354 in [2]; -0.712 in assay [3]; 0.357 in assay [5]; 0.278 in [6]; 0.338 in [7]. In addition, the composite z-score was 0.571 in assay [8], 0.661 in assay [9] and -0.15 in assay [10]. Besides, the z-score in assay [4] was -0.00485 (inactive).

Consider `COCn1c2ccccc2c2nnc(C(C)=O)nc21`, for which the composite z-score in assay [1] was -0.137 and 0.312; in assay [2] it was -0.228 and -0.221; in assay [3], -0.42 and -0.408; in [5], 0.529 and 0.182; in [6], -0.0671 and 0.0307; in assay [7] it was 0.574 and 0.979. Moreover, the composite z-score in [8] was 0.383 and 0.277; in [9], 0.808 and 0.152; in assay [10], 0.12 and 0.483. Further, the z-score in assay [4] is -0.592 (inactive) and -0.85 (inactive).

In the case of `COC(=O)C1=C(C)N(Cc2ccccc2)C2=C(C(C)=O)C[C@@](O)(C(=O)OC)C(=O)N2[C@@H]1c1ccccc1`, the composite z-score in assay [1] was 1.58 and 0.326; in assay [2], -0.301 and -0.205; in assay [3], -0.764 and -0.229; in assay [5], 0.988 and 0.0571; in assay [6], 0.74 and -0.0162; in assay [7], 0.381 and 0.348. The composite z-score in assay [8] was 0.869 and 0.521; in [9] it was 0.801 and 0.478; in [10], 0.522 and 1.28. The z-score in assay [4] is -0.805 (inactive) and -0.873 (inactive).

For the compound `CCCC[C@@H]1CN2[C@@H](CC[C@@H](C)[C@@H]2c2ccc(Br)cc2)C(=O)O1`, the composite z-score in assay [1] was 0.469 and 0.883; in assay [2], -0.13 and -0.277; in assay [3], -0.455 and -0.254; in assay [5], 0.979 and 0.906; in assay [6], 0.521 and 0.0677; in assay [7], 0.183 and -0.121. The composite z-score in assay [8] is 0.516 and 0.351; in [9], 0.272 and 0.136; in assay [10], 0.488 and -0.0019. In assay [4], the z-score was 0.33 (inactive) and 0.758 (inactive).

Take `C#CCN1C(/C=C/c2ccccc2)C(=O)OC[C@H]1c1ccccc1` (stereo not given in full): the composite z-score in assay [1] is 0.025 and 1.16; in assay [2] it was -0.23 and -0.207; in assay [3], -0.688 and -0.55; in assay [5], 0.33 and 0.0389; in assay [6], 0.658 and 0.0786; in [7], 0.62 and 0.18. Further, the composite z-score in assay [8] was 0.755 and 0.747; in assay [9], 0.69 and 0.375; in assay [10], 0.902 and 0.0774. For the same compound, the z-score in assay [4] was -2.64 (inactive) and -0.366 (inactive).

As to `C=C[C@@H](C)[C@@H](O)c1ccc(O)c2ccccc12`, the composite z-score in assay [1] is 1.02 and -0.0966; in assay [2], -0.419 and -0.315; in [3], 0.238 and 0.216; in [5], -0.665 and -0.654; in assay [6], -1.52 and -0.746; in [7] it was -0.815 and -1.04. Moreover, the composite z-score in assay [8] was -0.961 and -0.644; in assay [9] it was -0.598 and 0.088; in assay [10], 0.936 and 0.89. Moreover, the z-score in assay [4] is 0.591 (inactive) and -0.814 (inactive).

On to `CON(C)C(=O)c1nnc2c3ccccc3n(S(=O)(=O)c3ccc(C)cc3)c2n1`, for which the composite z-score in assay [1] was 0.478 and 0.658; in assay [2], -0.0748 and 0.249; in [3], -0.487 and -0.75; in assay [5], 0.638 and 0.746; in [6], 0.67 and 1.25; in assay [7] it was 0.484 and 0.58. Further, the composite z-score was 0.476 and 1.02 in [8]; 0.614 and 0.551 in assay [9]; 0.454 and 0.688 in assay [10]. Further, in assay [4], the z-score is 0.317 (inactive) and 0.807 (inactive).

Take `Cc1ccc(S(=O)(=O)N[C@H]2COC(=O)[C@@H](C)COC(=O)[C@H](C)NC(=O)CC=C[C@H]2C)cc1`: the composite z-score is 0.163 in assay [1]; -0.45 in [2]; -0.972 in [3]; 0.752 in assay [5]; 0.393 in assay [6]; 0.554 in assay [7]. The composite z-score is 0.804 in [8], 0.881 in assay [9] and -0.108 in assay [10]. Besides, in [4], the z-score is 0.00442 (inactive).
